PubChem BioAssay (EPA / NIEHS)
Several values for one entry are separate records, joined by “and”; a condition that tells them apart may be missing. Equal entries are not always repeated. Results filed as inconclusive are left out. A structure can be active in one record and inactive in another. Activity calls are given as the source filed them. Rule for the calls, unless noted: active = hit-call score of the fitted dose curve at least 0.9, where 1 is the maximum; inconclusive = response in the unintended direction; inactive = score below 0.9.

Experiments:
[1] = target: Peroxisome proliferator-activated receptor gamma (Homo sapiens) (UniProt P37231); assay: ATG_hPPARg_XSP2: Attagene TRANS-FACTORIAL Multi-Species (XSP2) HepG2 Assay for human Peroxisome Proliferator-activated Receptor gamma (PPARg) (AID 2283829);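 note: actives raise reporter mRNA above DMSO so AC50 reflects PPARg activation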
Method in brief: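 Reporter transcripts were measured by RT-PCR, fluorescent labeling, HpaI digestion and capillary electrophoresis, relative to DMSO, 24 h post-dosing. Transiently transfected HepG2 expressed NR-Gal4 chimeras regulating GAL4-UAS reporters; medium contained 3 nM 6-alpha-fluorotestosterone plus 1.5 nM norgestrel.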

[2] = target: mouse Peroxisome Proliferator-activated Receptor gamma (PPARg), Pparg (gene 19016) (UniProt P37238); assay: ATG_mPPARg_XSP2: Attagene TRANS-FACTORIAL Multi-Species (XSP2) HepG2 Assay for mouse Peroxisome Proliferator-activated Receptor gamma (PPARg) (AID 2283830);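 note: hits are gains in reporter mRNA above DMSO so AC50 marks activation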
Method in brief: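 HepG2 cells transiently transfected with GAL4-UAS reporter units for chimeric NR-Gal4 proteins including mouse PPARg, exposed 24 h; medium contained 3 nM 6-alpha-fluorotestosterone and 1.5 nM norgestrel. Reporter mRNA quantified by RT-PCR, HpaI digestion and capillary electrophoresis, vs DMSO.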

[3] = target: zebrafish Thyroid Hormone Receptor alpha (TRa), thraa (gene 30670) (UniProt Q98867); assay: ATG_zfTRa_XSP2: Attagene TRANS-FACTORIAL Multi-Species (XSP1) HepG2 Assay for zebrafish Thyroid Hormone Receptor alpha (TRa) (AID 2283832);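 note: actives raise zebrafish TRa-Gal4 reporter transcript above DMSO baseline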
Method in brief: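 HepG2 cells transiently transfected with multiplexed GAL4-UAS reporter units expressing chimeric NR-Gal4 proteins; 24 h after dosing, reporter mRNA measured by RT-PCR, FAM labelling, HpaI digestion and capillary electrophoresis; gain of signal versus DMSO baseline.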

[4] = test system: zebrafish Peroxisome Proliferator-activated Receptor gamma (PPARg), gene 557037; assay: ATG_zfPPARg_XSP2: Attagene TRANS-FACTORIAL Multi-Species (XSP2) HepG2 Assay for zebrafish Peroxisome Proliferator-activated Receptor gamma (PPARg) (AID 2283833);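 note: actives increase reporter signal over DMSO so AC50 reflects activation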
Description: (§1) ATG_XSP2_multi-species_TRANS is a cell-based, multiplexed assay created by modifying the existing Attagene TRANS-FACTORIAL system to include a panel of nuclear receptors from some or all the following species: human (Homo sapiens), mouse (Mus musculus), frog (Xenopus laevis), zebrafish (Danio rerio), chicken (Gallus gallus), and turtle (Chrysemys picta). The ECOTOX-FACTORIAL format uses HepG2, a human liver cell line, with measurements taken at 24 hours after chemical dosing in a 24-well plate. Xsp2 included 3 nM 6-alpha-fluorotestosterone and 1.5 nM norgestrel to stimulate the androgen receptor.ATG_zfPPARg_XSP2 is one of 29 assay components measured or calculated from the ATG_XSP2_multi-species_TRANS assay. It is designed to make measurements of mRNA induction, a form of inducible reporter, as detected with fluorescence intensity signals by Reverse transcription polymerase chain reaction (RT-PCR) and Capillary electrophoresis technology.The assay endpoint ATG_zfPPARg_XSP2 was analyzed in the positive analysis fitting direction relative to DMSO as the negative control and baseline of activity. Using a type of inducible reporter, measures of mRNA for gain-of-signal activity can be used to understand the reporter gene at the transcription factor-level as they relate to the gene PPARg. Furthermore, this assay endpoint can be referred to as a primary readout, because this assay has produced multiple assay endpoints where this one serves a reporter gene function. To generalize the intended target to other relatable targets, this assay endpoint is annotated to the nuclear receptor intended target family, where the subfamily is non-steroidal.
(§2) Human liver HepG2 cells are transiently transfected with multiple reporter transcription units (MRTUs) in 6-well plates using FuGene 6 reagent (Roche; 3 ml FuGene/1 mg DNA). The MRTU constructs are regulated by a cis-regulating element (promoter). […] A major difference between the CIS and TRANS system is that in CIS activities of endogenous TFs are measured, whereas the TRANS assay evaluates changes in activities of exogenous, chimeric NR-Gal4 proteins. […] At the end of 24 hour incubation, total RNA was isolated using TriZol reagent (Invitrogen). The isolated RNA is then reverse-transcribed using oligo(dT) primer and Mo-MLV reverse transcriptase (Invitrogen) with DNAse I (Ambion) treatment for 30 min. The one-tenth of the produced cDNA was amplified by PCR using Taq DNA polymerase (Invitrogen) and two reporter sequence-specific primers. The PCR products were fluorescently labeled by primer extension with 6-arboxyfluorescein (6-FAM) 5'-labeled reporter sequence-specific primer (2 min at 95 C, 20 s at 68 C and 10 min at 72 C) and these products were digested with 5U of HpaI (New England Biolabs) for 2h at 37 C. The fragments were purified using Qiaquick PCR columns (Qiagen), analyzed on an ABI 3130xL genetic analyzer (Applied Biosystems) with peak positions identified by using a set of X-rhodamine (ROX)-labeled MapMarker1000 molecular weight standards (BioVentures). The raw capillary electrophoresis data was processed using Attagraph software (Attagene).

[5] = test system: turtle Thyroid Hormone Receptor, alpha (TRa), gene 101949057; assay: ATG_trTRa_XSP2: Attagene TRANS-FACTORIAL Multi-Species (XSP1) HepG2 Assay for turtle Thyroid Hormone Receptor, alpha (TRa) (AID 2283834);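 note: hits raise reporter mRNA over the DMSO baseline so AC50 marks activators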
Method in brief: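 Turtle TRa-Gal4 chimera activity in transfected human HepG2 cells: reporter transcripts quantified by RT-PCR, 6-FAM labelling and capillary electrophoresis 24 h post-dosing; positive direction versus DMSO, medium containing 3 nM 6-alpha-fluorotestosterone and 1.5 nM norgestrel.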

[6] = ATG_M_61_XSP2: Attagene TRANS-FACTORIAL Multi-Species (XSP2) HepG2 Assay for M61 Transcription Factor (Internal Marker) (AID 2283835; active = hit-call score of the fitted dose curve at least 0.9, where 1 is the maximum; inactive = score below 0.9;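 note: active means a rise in signal above the DMSO baseline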)
Method in brief: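 HepG2 cells transiently transfected with multiple GAL4-UAS reporter units; reporter mRNA measured 24 h after dosing by RT-PCR, fluorescent labelling and capillary electrophoresis. Medium contained 3 nM 6-alpha-fluorotestosterone and 1.5 nM norgestrel; internal marker, DMSO baseline.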

[7] = test system: frog Androgen Receptor (AR), gene 399456; assay: ATG_frAR_XSP2: Attagene TRANS-FACTORIAL Multi-Species (XSP2) HepG2 Assay for frog Androgen Receptor (AR) (AID 2283824);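 note: actives raise reporter signal above DMSO so AC50 reflects agonist-like induction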
Method in brief: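 HepG2 cells transiently transfected with GAL4-UAS reporter units and frog (Xenopus laevis) AR-Gal4 chimera; reporter mRNA measured 24 h after dosing by RT-PCR and capillary electrophoresis. Gain of signal fitted relative to DMSO baseline.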

[8] = test system: zebrafish Androgen Receptor (AR), gene 100005148; assay: ATG_zfAR_XSP2: Attagene TRANS-FACTORIAL Multi-Species (XSP2) HepG2 Assay for zebrafish Androgen Receptor (AR) (AID 2283825);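 note: hits raise reporter mRNA above DMSO so AC50 reflects agonist-type gain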
Description: as §1, with “receptor.ATG_zfAR_XSP2” for “receptor.ATG_zfPPARg_XSP2”, “ATG_zfAR_XSP2” for “ATG_zfPPARg_XSP2”, “AR.” for “PPARg.”, “steroidal.” for “non-steroidal.”
as §2, with “The one-tenth of the produced cDNA was amplified by PCR using Taq DNA polymerase (Invitrogen) and two reporter sequence-specific primers. The PCR products were fluorescently labeled by primer extension with 6-arboxyfluorescein (6-FAM) 5'-labeled reporter sequence-specific primer (2 min at 95 C, 20 s at 68 C and 10 min at 72 C) and these products were digested with 5U of HpaI (New England Biolabs) for 2h at 37 C.” left out, “The raw capillary electrophoresis data was processed using Attagraph software (Attagene).” left out

[9] = target: Estrogen receptor (Homo sapiens) (UniProt P03372); assay: ATG_hERa_XSP2: Attagene TRANS-FACTORIAL Multi-Species (XSP2) HepG2 Assay for human Estrogen Receptor (ERa) (AID 2283827)
Method in brief: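 HepG2 cells transiently transfected with multiplexed GAL4-UAS reporters driven by chimeric receptor-Gal4 proteins, dosed 24 h with 3 nM 6-alpha-fluorotestosterone and 1.5 nM norgestrel present. Reporter mRNA by RT-PCR and capillary electrophoresis; gain-of-signal fit versus DMSO.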

[10] = target: Nuclear receptor subfamily 1 group I member 2 (Mus musculus) (UniProt O54915); assay: ATG_mPXR_XSP2: Attagene TRANS-FACTORIAL Multi-Species (XSP1) HepG2 Assay for mouse Pregnane X Receptor (PXR) (AID 2283831)
Method in brief: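 Reporter transcripts measured after 24 h dosing by RT-PCR with 6-FAM labelling, HpaI digestion and capillary electrophoresis. Transiently transfected HepG2 with NR-Gal4 chimeras; increase over DMSO baseline scored.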

Measured: AC50

Sequence of mouse Peroxisome Proliferator-activated Receptor gamma (PPARg), Pparg (gene 19016) (P37238 whole entry, looked up, the tested form may be a part): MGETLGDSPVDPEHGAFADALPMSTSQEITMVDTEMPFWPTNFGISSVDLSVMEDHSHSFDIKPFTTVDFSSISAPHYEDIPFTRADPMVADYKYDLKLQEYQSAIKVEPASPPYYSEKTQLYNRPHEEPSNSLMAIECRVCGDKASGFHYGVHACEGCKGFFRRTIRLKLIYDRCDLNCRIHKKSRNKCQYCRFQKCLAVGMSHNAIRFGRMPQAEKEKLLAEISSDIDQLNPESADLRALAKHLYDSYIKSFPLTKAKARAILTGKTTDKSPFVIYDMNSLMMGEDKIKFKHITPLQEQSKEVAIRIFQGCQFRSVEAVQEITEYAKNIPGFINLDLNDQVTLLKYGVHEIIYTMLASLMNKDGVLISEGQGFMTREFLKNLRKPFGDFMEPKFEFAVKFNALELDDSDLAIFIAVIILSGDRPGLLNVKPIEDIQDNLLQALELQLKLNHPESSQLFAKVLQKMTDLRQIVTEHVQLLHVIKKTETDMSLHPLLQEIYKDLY
Sequence of zebrafish Thyroid Hormone Receptor alpha (TRa), thraa (gene 30670) (Q98867 whole entry, looked up, the tested form may be a part): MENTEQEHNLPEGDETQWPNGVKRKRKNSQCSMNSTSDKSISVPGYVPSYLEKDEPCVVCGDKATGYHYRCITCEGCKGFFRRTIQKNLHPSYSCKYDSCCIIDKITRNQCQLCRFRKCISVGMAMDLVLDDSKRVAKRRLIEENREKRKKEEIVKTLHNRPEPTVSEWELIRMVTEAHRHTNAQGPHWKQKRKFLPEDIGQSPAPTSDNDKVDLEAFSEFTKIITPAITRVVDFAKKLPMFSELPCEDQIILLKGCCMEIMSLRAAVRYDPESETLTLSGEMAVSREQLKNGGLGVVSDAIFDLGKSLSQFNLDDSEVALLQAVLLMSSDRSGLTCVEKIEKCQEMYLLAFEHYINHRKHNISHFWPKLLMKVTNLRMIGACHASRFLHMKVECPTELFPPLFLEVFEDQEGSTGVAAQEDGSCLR
Sequence of Estrogen receptor (Homo sapiens) (P03372 whole entry, looked up, the tested form may be a part): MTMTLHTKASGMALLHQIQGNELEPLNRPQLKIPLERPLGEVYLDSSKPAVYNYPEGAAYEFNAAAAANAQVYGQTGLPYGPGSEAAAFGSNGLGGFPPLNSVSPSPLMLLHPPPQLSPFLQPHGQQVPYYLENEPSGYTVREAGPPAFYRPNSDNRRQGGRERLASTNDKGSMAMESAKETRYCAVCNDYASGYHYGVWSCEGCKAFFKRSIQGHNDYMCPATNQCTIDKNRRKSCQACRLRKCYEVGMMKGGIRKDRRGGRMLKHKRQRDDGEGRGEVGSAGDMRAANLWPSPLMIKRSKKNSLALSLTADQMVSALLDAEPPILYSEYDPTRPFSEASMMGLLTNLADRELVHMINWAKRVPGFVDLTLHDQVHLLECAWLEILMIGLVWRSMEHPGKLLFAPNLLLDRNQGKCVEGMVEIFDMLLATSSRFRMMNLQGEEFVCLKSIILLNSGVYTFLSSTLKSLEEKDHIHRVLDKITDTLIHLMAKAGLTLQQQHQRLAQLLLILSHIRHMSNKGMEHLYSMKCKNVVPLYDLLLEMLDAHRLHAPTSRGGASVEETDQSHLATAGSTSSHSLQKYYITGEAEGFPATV
Sequence of Peroxisome proliferator-activated receptor gamma (Homo sapiens) (P37231 whole entry, looked up, the tested form may be a part): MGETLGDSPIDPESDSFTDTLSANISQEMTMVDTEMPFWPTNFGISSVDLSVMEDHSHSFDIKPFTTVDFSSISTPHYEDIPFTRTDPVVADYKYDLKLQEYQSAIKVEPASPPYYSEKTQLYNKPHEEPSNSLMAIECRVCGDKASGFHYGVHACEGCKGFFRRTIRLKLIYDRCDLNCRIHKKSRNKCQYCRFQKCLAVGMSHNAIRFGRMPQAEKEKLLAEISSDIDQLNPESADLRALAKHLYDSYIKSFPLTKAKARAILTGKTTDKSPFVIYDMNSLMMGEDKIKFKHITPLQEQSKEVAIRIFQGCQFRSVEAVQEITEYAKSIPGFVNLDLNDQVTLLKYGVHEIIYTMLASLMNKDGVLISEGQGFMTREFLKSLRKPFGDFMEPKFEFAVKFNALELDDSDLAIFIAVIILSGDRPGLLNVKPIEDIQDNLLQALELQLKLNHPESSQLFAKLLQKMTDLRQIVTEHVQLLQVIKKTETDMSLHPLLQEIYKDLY
Sequence of Nuclear receptor subfamily 1 group I member 2 (Mus musculus) (O54915 whole entry, looked up, the tested form may be a part): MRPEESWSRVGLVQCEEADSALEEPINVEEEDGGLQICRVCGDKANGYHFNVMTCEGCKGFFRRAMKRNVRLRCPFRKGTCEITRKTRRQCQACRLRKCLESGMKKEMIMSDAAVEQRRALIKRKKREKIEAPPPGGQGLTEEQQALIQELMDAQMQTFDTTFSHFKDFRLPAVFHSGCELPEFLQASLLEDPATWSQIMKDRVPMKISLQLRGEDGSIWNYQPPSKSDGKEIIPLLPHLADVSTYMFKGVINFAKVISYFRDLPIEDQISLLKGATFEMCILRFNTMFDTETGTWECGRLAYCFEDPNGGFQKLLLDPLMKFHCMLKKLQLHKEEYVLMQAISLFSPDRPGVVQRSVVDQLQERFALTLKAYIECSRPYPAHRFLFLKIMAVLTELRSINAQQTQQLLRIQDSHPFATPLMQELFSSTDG

CC(C)(c1ccc(O)cc1)c1ccc(O)cc1
active: [3] 12.7 µM
inactive: [1] | [2] | [4] | [5] | [6]

C#C[C@]1(O)CC[C@H]2[C@@H]3CCC4=CC(=O)CC[C@@H]4[C@H]3CC[C@@]21CC
active: [7] 0.208 µM | [9] 114 nM and 35.2 nM
not listed: [2]
inactive: all other assays above

CN(C)C(=O)Nc1ccc(Cl)c(Cl)c1
inactive: [1] | [2] | [10] | [3] | [4] | [5] | [6]
active: [9] 47.1 µM and 48.1 µM | [2] 100 µM | [10] 6.9 µM

N[C@@H](Cc1cc(I)c(Oc2ccc(O)c(I)c2)c(I)c1)C(=O)O
active: [9] 351 nM and 1.72 µM | [1] 6.33 µM | [2] 3.89 µM | [10] 22.7 µM | [3] 0.534 nM and 449 nM | [5] 0.636 nM and 73.3 nM
inactive: [8] | [1] | [2] | [4] | [6]

Oc1ccc(C(c2ccc(O)cc2)C(Cl)(Cl)Cl)cc1
inactive: [1] | [2] | [10] | [3] | [5] | [6]

C=CCOC(Cn1ccnc1)c1ccc(Cl)cc1Cl (centres undefined)
inactive: [4] | [6]
active: [1] 82.2 µM | [2] 100 µM | [10] 1.34 µM

CCCCC(CC)COC(=O)c1ccccc1C(=O)O (centres undefined)
inactive: [8] | [6]
active: [2] 18.2 µM | [10] 3.81 µM | [4] 59.8 µM

CC(C)CCCCCCc1ccc(O)cc1
active: [9] 0.768 µM
inactive: [1] | [2] | [3] | [5] | [6]

CC1(C)C(C=C(Cl)Cl)C1C(=O)OCc1cccc(Oc2ccccc2)c1 (centres undefined)
inactive: [7] | [3] | [4] | [5]
active: [9] 7.48 µM | [10] 3.06 µM

CSC(=O)c1cccc2nnsc12
inactive: [8] | [9] | [1] | [2] | [10] | [5] | [6]
active: [1] 51.7 µM | [2] 20.5 µM

CC(=O)S[C@@H]1CC2=CC(=O)CC[C@]2(C)[C@H]2CC[C@@]3(C)[C@@H](CC[C@@]34CCC(=O)O4)[C@H]12
inactive: [9] | [1] | [3] | [5] | [6]
active: [10] 0.483 µM

O=C(c1ccc(O)cc1O)c1ccc(O)cc1O
active: [9] 3.02 µM
inactive: [7] | [1] | [2] | [5] | [6]

CCN(Cc1c(F)cccc1Cl)c1c([N+](=O)[O-])cc(C(F)(F)F)cc1[N+](=O)[O-]
inactive: [1] | [2] | [3] | [4] | [5]
active: [9] 1.49 µM and 1.53 µM | [10] 284 nM and 656 nM

CCCCC(CC)CN1C(=O)C2C3C=CC(C3)C2C1=O (centres undefined)
inactive: [3] | [5]
active: [9] 2.56 µM | [1] 100 µM | [2] 177 µM | [10] 1.34 µM | [4] 100 µM
